# Only some compounds are listed: those with a hit (about 3.5% of all), similar ones and a draw of the others.
# Pf apPOL inh: Pf-apPOL DNA polymerase inhibition | AID 1794808 | Recombinant Pf-apPOL, molecular beacon fluorescence, 1.5 h | actives 0.25% (n = 210,000) | inhibition, % at 10 µM
# mHTT CaM bind: mHTT-calmodulin interaction abrogation. actives 3.6% (n = 190,000). P42858. inhibition, % at 15 µM. AlphaScreen His-mHTT/GST-CaM binding, luminescence. AID 1671202;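 note: 0% = both proteins with DMSO and 100% = one protein alone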
# Starred values were filed as active, the others as inactive; . = no result shown. Cut-off read from the data, not from the text of the source: active = inhibition above about 50%; inactive = the rest.
SMILES,Pf apPOL inh,mHTT CaM bind
Cc1ccc2c(c1)c1c(n2CN2CCCCC2)C(=O)CCC1,-7.4,-3.0
O=C1C=CC(=O)N1c1ccc(Oc2ccc(Oc3ccc(N4C(=O)C=CC4=O)cc3)cc2)cc1,-2.5,6.0
N#Cc1c(C(F)(F)F)cc(-c2cccs2)[nH]c1=O,0.8,-11.9
COc1ccc(-c2onc(C)c2C)cc1S(=O)(=O)N1CCC(N2CCCCC2)CC1,-2.0,-5.0
CC(=O)NC1=NN(C(C)=O)C2(S1)C(=O)N(C(C)=O)c1ccc(Br)cc12 (centres undefined),1.8,52.0*
O=C(Cn1[nH]c2c(cnc3ccc(F)cc32)c1=O)Nc1ccc(F)cc1,-1.1,4.4
O=C1CC(c2ccccc2Cl)c2c(n[nH]c2-c2ccccc2)N1 (centres undefined),1.7,69.4*
CN(C)CCCNCCC1(c2cccc(C(F)(F)F)c2)CCOC(C)(C)C1 (centres undefined),-2.6,-6.5
O=C1Nc2ccccc2S/C1=C\C(=O)N1CCN(c2cccc(Cl)c2)CC1,-4.8,19.0
Cc1cc2ccccc2n1CCNC(=O)c1ccccc1Br,6.6,7.0
O=C(Nc1cccc(Cl)c1)c1cccc([N+](=O)[O-])c1,-15.9,91.6*
Cn1nc(C(=O)N2CCN(C(=O)C3CC3c3ccccc3)CC2)ccc1=O (centres undefined),-4.2,-8.7
O=C(c1cc(F)ccc1F)N1CCC(CCOc2cccc(F)c2)CC1,-5.6,-31.1
N#C/C(=C\c1ccc2c(c1)OCO2)c1nn(-c2ccccc2)c(N)c1C#N,-1.8,11.2
CCCCOc1ccccc1/C=c1\sc2nc(-c3ccncc3)nn2c1=O,0.6,12.0
COc1ccc2nc(N=C(N)NC(=O)c3ccc(F)cc3)nc(C)c2c1,-2.7,4.0
CN1C(=O)c2ccc(NC(=O)c3ccc(S(=O)(=O)N4CCOCC4)cc3)cc2C1=O,-4.9,13.0
Cc1ccn2c(-c3csc(Nc4ncccn4)n3)c(C)nc2c1,-3.0,0.0
CCC(=O)N1CCN(C(C(=O)NC2CCCc3ccccc32)C2CCCC2)CC1 (centres undefined),-4.3,8.0
CCOc1ccc(C(=O)Nc2sc(C)c(C)c2C(N)=O)cc1,-5.1,-0.2
Nc1ccc(-c2nc3c(Cl)cc(N)cc3[nH]2)cc1,-0.5,40.0
O=C1CSC(c2ccc([N+](=O)[O-])cc2)N1c1ccc(Oc2ccccc2)cc1 (centres undefined),-2.2,75.0*
CCN1CCCC1CNC(=O)C1(O)c2cc(Br)ccc2NC(=O)N1c1ccccc1 (centres undefined),-5.5,1.0
O=c1cc[nH]c2cc(N3CCOCC3)c(F)cc12,80.3*,-5.1
Cc1ccc(S(=O)(=O)NCC(O)Cn2c3ccccc3c3ccccc32)cc1 (centres undefined),12.7,28.0
SMILES,Pf apPOL inh,mHTT CaM bind
CCCC1(C)N=C(c2ccc3c(c2)OCO3)CC(c2ccccc2O)N1 (centres undefined),-8.4,84.0*
c1ccc(CN2CCN(C3CCCCC3)CC2)nc1,6.3,3.7
CC1=CC(C)(C)Nc2cc(CN(C)C)c(O)cc21,-1.8,97.7*
O=C(CN1CC(c2nc(Cc3ccccc3)no2)C1)c1ccc(Cl)cc1,20.3,56.9*
CC1=CC(=NS(=O)(=O)c2ccc([N+](=O)[O-])cc2)C=C(C)C1=O,1.2,67.0*
Cc1cccc(C(=O)NC(Nc2ccc([N+](=O)[O-])cc2)C(Cl)(Cl)Cl)c1 (centres undefined),-0.6,38.0
CCOC1=NC2Nc3ccc(Cl)cc3N(C)C2C1c1ccc([N+](=O)[O-])cc1 (centres undefined),-2.4,54.0*
COc1ccccc1N(CC(=O)Nc1ccccc1C(F)(F)F)S(C)(=O)=O,-8.3,-2.0
O=C(Nc1nnc(-c2ccsc2)o1)c1ccccn1,-180.7,100.1*
C=CCCC(=O)NCCn1ccnc1C,-3.6,-15.0
CC(=O)N(CN1C(=O)c2ccc([N+](=O)[O-])cc2C1=O)c1ccc(F)cc1,3.1,23.0
O=c1[nH]c2c(=O)[nH]c(=S)[nH]c2nc1C=C(O)c1ccccc1,89.8*,.
N#C/C(=C\c1cc(Cl)ccc1O)c1nc2ccccc2[nH]1,3.6,8.4
CC(C)(C)c1ccc(C(=O)Nc2c(-c3ccccc3)nc3sccn23)cc1,-2.8,42.0
COc1ccc(Nc2c(Cl)cc(OC)cc2Cl)cc1,-4.8,.
O=C(Cc1csc(NC(=O)c2cccs2)n1)NO,72.3*,15.2
Cc1ccccc1CC(=O)Nc1cnc(N2CCCC2)nc1,2.1,-3.0
CCn1cnc2sc(C(=O)Nc3nc4ccc(Br)cc4s3)c(C)c2c1=O,-15.2,-2.0
O=S(=O)(NCC1CCN(Cc2ccsc2)CC1)c1cccc(C(F)(F)F)c1,-11.2,-6.7

# High-throughput results from PubChem BioAssay.
